From PubChem BioAssay (NCATS) come the findings set out here.

The structures appear in SMILES notation. Records with an inconclusive call do not appear. Calls of active or inactive are those of the source. Unless noted, calls come from the whole dose curve; as a rule, active = well fitted cell-killing curve with a large enough effect; inconclusive = small, poorly fitted or top-dose-only effect; inactive = flat fitted curve, though single readings scatter.

Test [1] can be described thus: Cell Viability - LYMP2-020 (AID 986).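 Note: series mostly up to about 92 µM; plate controls were DMSO only for no effect and tetraoctylammonium bromide at 92 µM for full effect; nearly all actives have a fitted effect of over 55% in size.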 The method in brief:
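Human lymphoblastoid LYMP2-020 cells (2500/well) preincubated 5 h at 37 C, then treated 24 h at 37 C. Viability measured as intracellular ATP by CellTiter-Glo luminescence after 30 min at room temperature; AC50 from Hill fits.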

Test [2] is described as follows: Cell Viability - LYMP2-022 (AID 987).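 Note: 0% = DMSO alone and full effect = tetraoctylammonium bromide at 92 µM; nearly all actives have a fitted effect of over 55% in size.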 The method in brief: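 LYMP2-022 lymphoblastoid cells (2500/well, complete medium) were treated with compounds for 24 hours at 37 C; intracellular ATP was then read by CellTiter-Glo luminescence after 30 min at room temperature. AC50 values were derived from Hill-equation fits.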
The nature of test [3]: Cell Viability - LYMP2-024 (AID 988).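 Note: plate controls were DMSO only for no effect and 92 µM tetraoctylammonium bromide for full effect; nearly all actives have a fitted effect of over 60% in size.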 The method in brief: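 Human lymphoblastoid LYMP2-024 cells (2500/well) rested 5 hr, then treated with compound for 24 hr at 37 C in complete medium. Viability was measured as intracellular ATP by CellTiter-Glo luminescence. AC50 values came from Hill-equation fits.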
The nature of test [4]: Cell Viability - LYMP2-026 (AID 989). Note: % is set by controls: 0 for no effect and ±100 for the full control effect; nearly all actives have a fitted effect of over 50% in size. The method in brief: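 Human lymphoblastoid LYMP2-026 cells, 2500/well, exposed to compound 24 h at 37 C in complete medium. Viability as intracellular ATP by CellTiter-Glo luminescence; AC50 from Hill fits of qHTS concentration-response.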
Test [5] in a line: Cell Viability - LYMP1-002 - Assay at 24 hr (AID 993). Note: % is set by controls: 0 for no effect and ±100 for the full control effect. The method in brief:
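Human lymphoblastoid LYMP1-002 cells (2500/well) treated 24 h at 37 °C; viability as intracellular ATP by CellTiter-Glo luminescence. Tetraoctylammonium bromide as positive control; AC50 from Hill-equation fits of qHTS concentration-response.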

A short description of test [6]: Cell Viability - LYMP1-002 - Assay at 40 hr (AID 994).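 Note: 0% = DMSO only and full inhibition = 92 µM tetraoctylammonium bromide; nearly all actives have a fitted effect of over 60% in size.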 The method in brief: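 LYMP1-002 human lymphoblastoid cells (2500/well, complete medium) were treated with compounds for 40 hr at 37 C. Intracellular ATP was measured by CellTiter-Glo luminescence, and AC50 values came from Hill-equation fits of concentration-response data; tetraoctylammonium bromide was the positive control.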

The nature of test [7]: qHTS Assay for Identification of Small Molecule Inducers of Hypoxia Response (AID 2120; active = well fitted curve in the direction sought with a large enough effect in the signal ratio, with a control signal flat, not every such curve was filed as active; the % refers to the signal ratio; note: 0% is about no effect). The method in brief:
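HRE-bla ME-180 cells in Opti-MEM with 0.5% dialyzed FBS, pre-plated 4-5 h, then compound titration for 17 h at 37 degrees Celsius. CCF4 loaded 2.5 h at room temperature; 460/530 nm ratio gave %Activity and AC50 for induction.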
In general terms: qHTS replaces the single test concentration by a dilution series.

Test [8] addresses Androgen receptor (Homo sapiens) (UniProt P10275). The experiment in a line: qHTS assay for small molecule agonists of androgen receptor signaling (AID 588515; active = well fitted curve in the direction sought with a large enough effect in the signal ratio, with a control signal flat; the % refers to the signal ratio; note: % is set by controls: 0 for no effect and ±100 for the full control effect). The settings on record: AR-UAS-bla HEK293, beta-lactamase ratio, agonist 16 h; stronger effect = higher value. The method in brief:
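EC50 and efficacy came from Hill fits of titrations (up to 92 uM) normalized to 30 nM R1881 as 100% and DMSO as 0%. Compound exposure was 16 h at 37 C on AR-UAS-bla HEK293 cells, with a 405/460/530 nm CCF4 fluorescence read.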

Test [9] addresses Bile acid receptor (Homo sapiens) (UniProt Q96RI1). The experiment in a line: qHTS assay for small molecule antagonists of farnesoid X receptor signaling (AID 588526; calls by dose curve; note: % is set by controls: 0 for no effect and ±100 for the full control effect). The method in brief: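 Antagonist mode: titrated compounds tested against chenodeoxycholic acid stimulation (normalized to 50 uM CDCA and DMSO) in GeneBLAzer HEK293T cells for 16 h. Beta-lactamase read by CCF4 fluorescence; IC50 from Hill fits.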

For test [10], the target named is Glucocorticoid receptor (Homo sapiens) (UniProt P04150). In words: qHTS assay for small molecule agonists of glucocorticoid receptor signaling (AID 588532; active = well fitted curve in the direction sought with a large enough effect in the signal ratio, with a control signal flat; the % refers to the signal ratio;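 note: 100% = dexamethasone at 0.1 µM and 0% = DMSO only wells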). The settings on record: HeLa MMTV-bla, beta-lactamase ratio, agonist, 18 h; stronger effect = higher value; percent of dexamethasone control, DMSO zero. The method in brief:
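Cells were plated and rested 3-5 h at 37 C, compounds were added in titration and incubated 18 h, then CCF4 substrate was loaded for 2 h at RT before reading blue/green fluorescence. EC50 came from Hill-equation fitting.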

A short description of test [11]: qHTS assay for small molecule antagonists of peroxisome proliferator-activated receptor delta signaling (AID 588535; active = well fitted inhibition curve with a large enough effect in the signal ratio, with a control signal flat, not every such curve was filed as active; the % refers to the signal ratio;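 for max response: cells co-treated with a PPAR-delta agonist as stimulator during compound exposure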). As to conditions: HEK293T PPARd-UAS-bla, beta-lactamase FRET ratio, 18 h; 460 nm channel. The method in brief:
(§1)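 Antagonist-mode beta-lactamase reporter (GeneBLAzer PPAR-delta-UAS-bla) in HEK293T cells, 2% charcoal/dextran FBS, 4000 cells/well. Compound titrations, 18 h at 37 C; CCF4 ratio read, IC50 and efficacy from Hill fits.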

For test [12], the target named is Peroxisome proliferator-activated receptor gamma (Homo sapiens) (UniProt P37231). In words: qHTS assay for small molecule agonists of peroxisome proliferator-activated receptor gamma signaling (AID 588536; active = well fitted curve in the direction sought with a large enough effect in the signal ratio, with a control signal flat, not every such curve was filed as active; the % refers to the signal ratio;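 note: 0% = DMSO basal wells and 100% = rosiglitazone at 2 µM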). The method in brief: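 GeneBLAzer PPAR-gamma-UAS-bla HEK293 cells in 1% charcoal/dextran-treated FBS medium were treated 16 h at 37 C with compounds. Beta-lactamase activity was read by CCF4 ratio (460/530 nm). Response was normalized to 2 uM rosiglitazone (100%) and DMSO, then Hill-fitted for EC50 and efficacy.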
Chain of Peroxisome proliferator-activated receptor gamma (Homo sapiens) (P37231 whole entry, looked up): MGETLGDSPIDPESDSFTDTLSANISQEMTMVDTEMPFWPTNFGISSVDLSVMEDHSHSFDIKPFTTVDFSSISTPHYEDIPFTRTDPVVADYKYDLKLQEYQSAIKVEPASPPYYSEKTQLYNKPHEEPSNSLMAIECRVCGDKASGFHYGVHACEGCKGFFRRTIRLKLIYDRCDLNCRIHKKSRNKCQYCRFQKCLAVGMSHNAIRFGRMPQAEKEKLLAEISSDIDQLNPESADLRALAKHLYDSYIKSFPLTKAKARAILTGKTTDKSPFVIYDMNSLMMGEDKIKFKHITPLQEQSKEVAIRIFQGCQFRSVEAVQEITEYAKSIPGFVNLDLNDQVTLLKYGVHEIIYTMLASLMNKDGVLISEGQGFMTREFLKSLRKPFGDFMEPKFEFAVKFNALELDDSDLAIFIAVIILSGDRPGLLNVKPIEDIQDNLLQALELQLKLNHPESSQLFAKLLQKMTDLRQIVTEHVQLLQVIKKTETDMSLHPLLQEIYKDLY

Test [13] shares this target. The experiment in a line: qHTS assay for small molecule antagonists of peroxisome proliferator-activated receptor gamma signaling (AID 588537; active = well fitted inhibition curve with a large enough effect in the signal ratio, with a control signal flat, not every such curve was filed as active; the % refers to the signal ratio;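 note: reporter cells co-stimulated with 50 nM rosiglitazone agonist during compound treatment; % of control where 0% means no effect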). The method in brief:
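PPARγ-UAS-bla HEK293 cells (3000/well) in 1% charcoal/dextran-stripped FBS are treated with compound, then stimulated with 50 nM rosiglitazone for 16 h at 37 °C. Read-out is CCF4 β-lactamase fluorescence after 2 h at RT. IC50 comes from Hill fits normalised to rosiglitazone and DMSO.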

The target of test [14] is Vitamin D3 receptor (Homo sapiens) (UniProt P11473). The experiment in a line: qHTS assay for small molecule antagonists of vitamin D receptor signaling (AID 588541; calls by dose curve;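 note: receptor activated by calcitriol during compound treatment; series mostly up to about 77 µM; % is set by controls: 0 for no effect and ±100 for the full control effect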). The method in brief: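 VDR-UAS-bla HEK293T cells in 2% charcoal-stripped FBS were stimulated with 1-alpha,25-dihydroxyvitamin D3 (3 nM final) plus compound for 16 h at 37 C. The beta-lactamase CCF4 readout was normalized to 50 nM agonist and DMSO, and Hill fits gave IC50.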
Chain of Vitamin D3 receptor (Homo sapiens) (P11473 whole entry, looked up): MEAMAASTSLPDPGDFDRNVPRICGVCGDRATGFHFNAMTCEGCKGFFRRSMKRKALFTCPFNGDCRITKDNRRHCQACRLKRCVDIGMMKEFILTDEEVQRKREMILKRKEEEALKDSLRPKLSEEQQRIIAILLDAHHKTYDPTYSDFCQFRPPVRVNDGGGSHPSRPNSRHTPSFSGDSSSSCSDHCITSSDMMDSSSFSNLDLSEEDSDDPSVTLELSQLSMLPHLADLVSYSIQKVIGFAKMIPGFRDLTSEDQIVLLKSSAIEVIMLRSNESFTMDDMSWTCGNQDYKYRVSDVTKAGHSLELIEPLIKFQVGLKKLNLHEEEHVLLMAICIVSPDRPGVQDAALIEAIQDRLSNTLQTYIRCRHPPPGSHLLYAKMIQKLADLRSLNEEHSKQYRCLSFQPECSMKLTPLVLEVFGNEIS

The target is the same in test [15]. The experiment in a line: qHTS assay for small molecule agonists of vitamin D receptor signaling (AID 588543; calls by dose curve;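 note: 0% = DMSO basal and 100% = reference agonist control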). The method in brief:
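β-lactamase reporter, VDR-UAS-bla HEK293T, agonist mode. Cells plated 5 h at 37 °C, compound titration 16 h at 37 °C, CCF4 dye 2 h RT, ratio 460/530 nm. Hill fit → EC50, efficacy vs 50 nM 1α,25-(OH)2D3.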

Test [16] addresses Estrogen receptor (Homo sapiens) (UniProt P03372). In words: qHTS assay for small molecule antagonists of estrogen receptor alpha signaling (AID 588513; active = well fitted curve in the direction sought with a large enough effect in the signal ratio, with a control signal flat, not every such curve was filed as active; the % refers to the signal ratio; note: % is set by controls: 0 for no effect and ±100 for the full control effect). The method in brief: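 Beta-lactamase reporter, antagonist mode, HEK 293 GripTite cells; 0.5nM E2 stimulus, 18 h, 37 C; CCF4 dye 2 h RT; fluorescence. IC50 and efficacy from Hill fits, normalized to E2 and DMSO.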
Test [17] concerns the target Peroxisome proliferator-activated receptor delta (Homo sapiens) (UniProt Q03181). In words: qHTS assay for small molecule antagonists of peroxisome proliferator-activated receptor delta signaling (AID 588535).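 For max response: cells co-treated with a PPAR-delta agonist as stimulator during compound exposure.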 The method in brief:
as §1

Test [18] addresses Androgen receptor (Homo sapiens) (UniProt P10275). The experiment in a line: qHTS assay for small molecule antagonists of androgen receptor signaling (AID 588516; active = well fitted curve in the direction sought with a large enough effect in the signal ratio, with a control signal flat, not every such curve was filed as active; the % refers to the signal ratio; note: % is set by controls: 0 for no effect and ±100 for the full control effect). The method in brief: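 HEK293 AR-UAS-bla cells, 10% dialyzed FBS medium; cpd titration + R1881 10 nM final, 16 h 37 C; CCF4 2 h RT; FRET ratio; IC50/efficacy via Hill fit.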
Test [19] deals with Glucocorticoid receptor (Homo sapiens) (UniProt P04150). In words: qHTS assay for small molecule antagonists of glucocorticoid receptor signaling (AID 588533; active = well fitted inhibition curve with a large enough effect in the signal ratio, with a control signal flat, not every such curve was filed as active; the % refers to the signal ratio; note: % is set by controls: 0 for no effect and ±100 for the full control effect). The method in brief:
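Antagonist-mode qHTS: compound titrations added to GRE-bla HeLa cells, then dexamethasone 2 nM final; 18 h, 37 C. CCF4 FRET fluorescence normalized to dexamethasone and DMSO; IC50 from Hill fit.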

Test [20] concerns the target Estrogen receptor (Homo sapiens) (UniProt P03372). In words: qHTS assay for small molecule agonists of estrogen receptor alpha signaling (AID 588514; calls by dose curve;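 note: 0% = vehicle only and 100% = reference agonist; nearly all actives have a fitted effect of over 70% in size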). The method in brief: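 ER-alpha-UAS-bla GripTite HEK293 cells, 5000/well in 2% charcoal/dextran-stripped FBS medium, treated with compound titrations 18 h at 37 C. CCF4 beta-lactamase read by fluorescence after 2 h RT; normalised to 20 nM 17-beta-estradiol (100%) and DMSO (0%), Hill fit for EC50 and efficacy.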

Chain of Androgen receptor (Homo sapiens) (P10275 whole entry, looked up): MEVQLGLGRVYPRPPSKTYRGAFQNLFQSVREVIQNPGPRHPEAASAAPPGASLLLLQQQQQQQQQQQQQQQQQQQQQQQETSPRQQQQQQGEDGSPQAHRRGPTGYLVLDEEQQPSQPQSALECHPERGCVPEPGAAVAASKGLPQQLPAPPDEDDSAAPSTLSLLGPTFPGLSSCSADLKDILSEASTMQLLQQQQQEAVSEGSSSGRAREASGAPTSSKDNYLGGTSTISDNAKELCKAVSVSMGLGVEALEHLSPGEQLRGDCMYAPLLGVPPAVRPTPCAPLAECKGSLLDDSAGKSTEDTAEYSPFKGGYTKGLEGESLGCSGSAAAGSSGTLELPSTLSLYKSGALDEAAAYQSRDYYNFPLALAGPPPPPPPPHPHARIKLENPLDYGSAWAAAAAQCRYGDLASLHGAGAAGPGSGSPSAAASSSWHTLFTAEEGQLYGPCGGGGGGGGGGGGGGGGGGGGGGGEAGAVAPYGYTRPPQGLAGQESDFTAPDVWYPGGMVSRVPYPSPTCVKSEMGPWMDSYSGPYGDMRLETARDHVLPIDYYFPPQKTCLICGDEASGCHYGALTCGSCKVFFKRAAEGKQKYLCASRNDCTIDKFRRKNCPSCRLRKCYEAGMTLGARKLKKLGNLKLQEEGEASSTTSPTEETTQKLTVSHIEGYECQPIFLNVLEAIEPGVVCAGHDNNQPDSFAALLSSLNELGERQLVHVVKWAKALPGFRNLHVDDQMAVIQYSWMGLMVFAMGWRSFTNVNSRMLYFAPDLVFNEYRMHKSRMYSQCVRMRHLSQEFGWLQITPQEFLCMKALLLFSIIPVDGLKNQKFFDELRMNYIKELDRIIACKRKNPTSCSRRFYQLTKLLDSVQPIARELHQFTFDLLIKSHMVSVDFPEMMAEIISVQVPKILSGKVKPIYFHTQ
Chain of Peroxisome proliferator-activated receptor delta (Homo sapiens) (Q03181 whole entry, looked up): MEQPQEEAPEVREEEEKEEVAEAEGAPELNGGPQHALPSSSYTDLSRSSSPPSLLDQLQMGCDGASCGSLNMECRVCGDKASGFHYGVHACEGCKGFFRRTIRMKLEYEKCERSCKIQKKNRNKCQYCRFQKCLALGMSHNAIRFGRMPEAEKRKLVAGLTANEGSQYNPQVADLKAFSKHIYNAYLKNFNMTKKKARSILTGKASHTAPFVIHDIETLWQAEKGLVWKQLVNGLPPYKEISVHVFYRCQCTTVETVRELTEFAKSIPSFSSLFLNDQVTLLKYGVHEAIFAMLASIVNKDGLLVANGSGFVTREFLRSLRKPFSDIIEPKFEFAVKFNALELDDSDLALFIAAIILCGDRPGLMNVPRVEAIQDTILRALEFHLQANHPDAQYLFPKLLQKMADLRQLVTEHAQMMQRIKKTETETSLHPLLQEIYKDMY
Chain of Bile acid receptor (Homo sapiens) (Q96RI1 whole entry, looked up): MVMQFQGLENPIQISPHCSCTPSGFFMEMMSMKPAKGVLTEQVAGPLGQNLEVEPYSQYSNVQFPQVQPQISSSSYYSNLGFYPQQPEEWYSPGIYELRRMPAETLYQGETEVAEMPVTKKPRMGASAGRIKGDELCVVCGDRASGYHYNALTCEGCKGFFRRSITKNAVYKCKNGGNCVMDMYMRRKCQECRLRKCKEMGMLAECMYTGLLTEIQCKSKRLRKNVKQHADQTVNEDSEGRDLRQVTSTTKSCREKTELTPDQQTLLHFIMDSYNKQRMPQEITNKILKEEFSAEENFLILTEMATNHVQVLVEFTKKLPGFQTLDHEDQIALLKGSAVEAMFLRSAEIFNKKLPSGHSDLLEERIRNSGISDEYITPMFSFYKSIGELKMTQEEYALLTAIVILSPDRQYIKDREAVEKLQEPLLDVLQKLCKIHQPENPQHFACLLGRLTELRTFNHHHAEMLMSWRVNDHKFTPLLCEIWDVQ
Chain of Glucocorticoid receptor (Homo sapiens) (P04150 whole entry, looked up): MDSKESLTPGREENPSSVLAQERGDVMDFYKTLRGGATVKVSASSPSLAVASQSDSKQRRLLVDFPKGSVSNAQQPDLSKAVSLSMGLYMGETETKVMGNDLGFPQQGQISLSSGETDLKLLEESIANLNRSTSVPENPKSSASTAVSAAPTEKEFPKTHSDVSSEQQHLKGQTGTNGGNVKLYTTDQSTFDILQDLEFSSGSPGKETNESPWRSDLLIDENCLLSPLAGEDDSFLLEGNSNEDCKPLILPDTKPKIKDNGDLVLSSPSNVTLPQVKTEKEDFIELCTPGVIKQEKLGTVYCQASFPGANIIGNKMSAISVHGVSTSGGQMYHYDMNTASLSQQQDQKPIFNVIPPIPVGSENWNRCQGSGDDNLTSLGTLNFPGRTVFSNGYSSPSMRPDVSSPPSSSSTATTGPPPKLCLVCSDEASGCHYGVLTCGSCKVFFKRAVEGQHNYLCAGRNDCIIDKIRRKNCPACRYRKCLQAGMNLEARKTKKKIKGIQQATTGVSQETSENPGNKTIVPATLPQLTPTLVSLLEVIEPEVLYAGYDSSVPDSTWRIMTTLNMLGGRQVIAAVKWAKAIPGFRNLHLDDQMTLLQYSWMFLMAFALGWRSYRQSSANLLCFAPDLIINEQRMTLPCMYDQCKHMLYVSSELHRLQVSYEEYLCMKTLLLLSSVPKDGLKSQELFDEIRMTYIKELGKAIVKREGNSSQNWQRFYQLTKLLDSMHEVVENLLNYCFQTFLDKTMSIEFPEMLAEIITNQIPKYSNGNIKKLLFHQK
Chain of Estrogen receptor (Homo sapiens) (P03372 whole entry, looked up): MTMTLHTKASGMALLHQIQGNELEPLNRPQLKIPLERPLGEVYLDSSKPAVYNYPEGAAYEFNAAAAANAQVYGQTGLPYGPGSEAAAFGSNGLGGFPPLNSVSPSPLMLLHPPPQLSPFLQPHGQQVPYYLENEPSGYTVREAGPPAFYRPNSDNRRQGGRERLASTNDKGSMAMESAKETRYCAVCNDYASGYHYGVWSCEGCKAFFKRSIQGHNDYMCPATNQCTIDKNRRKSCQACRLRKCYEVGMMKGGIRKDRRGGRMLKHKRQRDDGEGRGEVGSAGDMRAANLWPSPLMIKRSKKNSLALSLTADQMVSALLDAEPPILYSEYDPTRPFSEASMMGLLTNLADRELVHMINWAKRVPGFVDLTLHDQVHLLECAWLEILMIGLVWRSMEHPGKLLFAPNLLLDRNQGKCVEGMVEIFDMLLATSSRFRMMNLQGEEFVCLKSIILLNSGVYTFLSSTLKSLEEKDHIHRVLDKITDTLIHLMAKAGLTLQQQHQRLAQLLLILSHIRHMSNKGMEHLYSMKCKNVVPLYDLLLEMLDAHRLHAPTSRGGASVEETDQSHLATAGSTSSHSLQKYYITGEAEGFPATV

On to `Cc1c(C(=O)O)cccc1[N+](=O)[O-]`, for which the Potency result in [1], in [2], in test [3], in test [5] and in test [6] was “inactive” each time. Further, the molecule was classed as inactive in test [4], in [7], in [9], in test [12], in test [13] and in [14]. Further, in test [15], the outcome was inactive. Moreover, the figures for the activation in [8] and in [10] were -4.24% (inactive) and -3.11% (inactive), respectively. Further, the max response in test [11] is -26.4%.

With `Cc1ccc(C(C)(C)C)cc1`, the Potency entry in test [1], in test [2], in [3], in test [5], in [6] and in [17] was “inactive” in each case. Besides, the call in test [4], in [7], in test [16], in [12], in [14] and in test [15] was inactive. In addition, in test [11], the max response was -8.71%.

Consider `O=C(Cl)c1ccccc1[N+](=O)[O-]`, for which the Potency result in test [1], in test [2], in test [3], in test [5] and in [6] was “inactive” each time. Further, the call in [4], in [7], in test [18], in test [19] and in [12] was inactive. Further, the activation in test [8] is 6.98% (inactive); in test [10] it was -0.396% (inactive).

Take `C[C@@H]1CC2(OC[C@]3(C)O[C@H]23)O[C@H]2C[C@@]3(C)[C@@H]4CC[C@H]5C(C)(C)C(O[C@@H]6OC[C@@H](O)[C@H](O)[C@H]6O)CC[C@@]56C[C@@]46CC[C@]3(C)[C@@H]12` (some centres not stated): the Potency result in test [2], in test [5], in test [6] and in [20] was “inactive” in each case. Moreover, the call in test [4] and in test [7] was inactive. Also, the activation in [10] is -8.99% (inactive).

As to `C=C(C)C(=O)OC`, the Potency entry in test [1], in [2], in [3], in test [5], in [6] and in test [17] was “inactive” in each case. Besides, the molecule was called inactive in [4], in test [7], in test [9], in [19] and in test [13]. Besides, the activation in test [10] is -3.9% (inactive). Further, the max response in test [11] is -44.8%.

Turning to `CC(C)(O)C(=O)O`, the Potency result in test [1], in test [2], in test [3], in test [5], in test [6] and in test [17] was “inactive” in each case. The outcome in test [4], in test [7], in test [19], in [14] and in [15] was inactive. In [10], the activation was 5.7% (inactive). Also, the max response in test [11] came out at 57.5%.

As to `BrC/C=C/CBr`, the Potency result in test [1], in test [2], in [5], in test [6] and in test [17] was “inactive” each time. Further, the outcome in test [4], in test [7], in test [9], in [12] and in test [13] was inactive. In test [11], the max response was found to be 20.5%.

For `CC(=O)c1ccccn1`, the Potency result in test [1], in test [2], in [3], in test [5], in test [6] and in test [17] was “inactive” throughout. Also, the molecule was called inactive in test [4], in [7], in [9], in test [12], in [14] and in test [15]. For the same molecule, the max response in [11] was -20.6%.

Consider `O=[N+]([O-])c1c(Cl)cc(Cl)cc1Cl`, for which the Potency result in test [1], in test [2], in test [3], in [5] and in test [6] was “inactive” in each case. The molecule was classed as inactive in test [4], in [7], in test [19], in test [12], in test [13] and in [14]. Moreover, the outcome in [15] was inactive. In addition, in [10], the activation is 0.964% (inactive). Besides, the max response in test [11] was 0.0891%.

As to `O=C(O)/C=C/C(=O)O`, the Potency entry in test [1], in [2], in test [3], in [5], in test [6] and in test [17] was “inactive” in each case. In addition, the result in test [4], in test [7], in [19], in test [14] and in [15] was inactive. Moreover, the activation in test [10] was 27.1% (inactive). For the same molecule, in test [11], the max response is -32%.

`Cc1ccc([N+](=O)[O-])c(N)c1`: the Potency result in test [1], in [2], in test [3], in [5], in [6] and in [17] was “inactive” throughout. The molecule was classed as inactive in test [7], in [19], in [12], in test [14] and in test [15]. Besides, the activation in test [10] is -0.729% (inactive). The max response in test [11] is -3.65%.
